Reference: the supplement of paper PMC8726507
Values without a mark were called inactive.

Tested on: Plasmodium falciparum NF54-HGL (transmission to Anopheles stephensi)
Experiment: percentage of barcode signal found in uninfected mosquitoes (transmission-blocking activity); higher = stronger blocking of transmission to mosquito, active = 80 or more
Conditions: 10 µM; gametocyte preincubation time 24 h; readout time post-feed 8 days
Procedure: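 The mixture was fed to Anopheles stephensi in 96-well plates as blood meals tagged with DNA-barcoded Asaia bacteria. Eight days later, mosquitoes were classed infected or uninfected by luminescence (mean + 5 SD of unfed controls). Barcodes were quantified by Luminex MagPlex-TAG in the pooled uninfected and infected Asaia cultures, background-corrected, and the score is % of barcode signal in uninfected mosquitoes = 100*Iu/(Iu+Ii).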

Structure (SMILES)	percentage of barcode signal found in uninfected mosquitoes
O=C(NCc1ccco1)N1CCN(Cc2ccc(Cl)s2)CC1	0.794%
N=C(N)c1ccc(-c2cc(-c3ccccc3)on2)cc1	33.2%
Nc1ncnc2c1ncn2C[C@@H](O)[C@@H](O)C(=O)O	39.9%
Cc1ncc(-c2ccnc(Nc3ccc(S(C)(=O)=O)cc3)n2)n1C(C)C	82.6% (active)
O=C1N(Cc2cc3ccccc3s2)CC2CN(Cc3ccccc3)CCN12 (stereo not given)	58.1%
O=C(Nc1ccc(N2CCNCC2)nc1)c1oc(-c2ccccc2)nc1C(F)(F)F	79.2%
N#Cc1nc(-c2ccccc2)oc1S(=O)(=O)c1ccc(Cl)cc1	72.7%
Clc1cccc(C(c2ccc(CN3CCNCC3)cc2)n2ccnc2)c1 (stereo not given)	89.4% (active)
COC(=O)c1ccc(F)cc1NS(=O)(=O)c1cccc(-c2cnn(Cc3ccccc3)c2)c1	31.1%
O=C(Nc1nc(-c2ccccn2)cs1)c1cncn1-c1ccccc1	21.4%
Cc1nc(-c2cccc(NCc3ccccc3)c2)[nH]c1C	2.32%
CS(=O)(=O)Cc1nc2ccccc2oc1=O	80.3% (active)
CC[C@@H]([C@H](C)O)n1ncn(-c2ccc(N3CCN(c4ccc(OC[C@@H]5CO[C@@](Cn6cncn6)(c6ccc(F)cc6F)C5)cc4)CC3)cc2)c1=O	42.4%
O=C1COCc2ccc(Br)cc2N1Cc1ccc(C(F)(F)F)cc1	22.4%
O=C(NC1=NCCS1)c1sc2cc(F)ccc2c1Cl	5.7%
Cc1nnc(NCc2cccc(Cl)c2)c2ccccc12	34.2%
CC1=Nc2ccc(Cl)cc2C(O)(c2ccc(C)cc2)N1CCN1CCCCC1 (stereo not given)	83.9% (active)
O=C(NCCN1CCCC1)c1cc(NCCCCN2CCC(F)(F)CC2)nc2ccc(Cl)cc12	91.2% (active)
Cc1cc2ccccc2n1CC(=O)N1CC(C(=O)N2CCCCC2)Oc2ccccc21 (stereo not given)	34.8%
CNC1C(OC2C(OC3C(O)C(O)C(NC(=N)N)C(O)C3NC(=N)N)OC(C)C2(O)C=O)OC(CO)C(O)C1O (stereo not given)	47%

Same assay, conditions: 20 µM; gametocyte preincubation time 24 h; readout time post-feed 8 days

Structure (SMILES)	percentage of barcode signal found in uninfected mosquitoes
O=C(Nc1ccccc1)c1ccc(-c2cc3ccncc3cc2OC2CCNCC2)s1	82.7% (active)
c1ccc(Oc2ccc(-c3cc(N4CCOCC4)[nH]n3)cc2)cc1	1.03%
C[C@H](C(N)=O)N1CCCC[C@@H]1c1ccc(OCc2cccc(F)c2)cc1	17.3%
O=C(N[C@H](Cc1ccccc1)C(=O)Nc1ccccc1N1CCOCC1)c1cccs1	13.5%
CNC(=O)CNc1nc(-c2ccccn2)nc2scc(-c3ccccc3)c12	69.6%
Cc1nn(C(=O)Nc2cccc(C(F)(F)F)c2)c(C)c1Sc1ncccn1	2.49%
CCc1nc2ccc(Cl)cn2c1C(=O)NCc1ccc(N2CCC(c3ccc(OC(F)(F)F)cc3)CC2)cc1	32%
CCc1ccc(C(NCc2nc(N)nc(N(C)C)n2)C(C)C)cc1 (stereo not given)	54.2%
COc1ccc(-c2cnc3cnc(-c4cccc(OC(C)C)c4)cn23)cc1	-0.618%
CC(C)(C)c1cc(C(=O)N2CCN(c3nccnc3C#N)CC2)n(Cc2ccccc2)n1	33.5%
CC(C)(CN)c1nc(-c2ccc(Cl)c(O)c2)c(-c2ccnc(N)n2)[nH]1	80.9% (active)
c1cc(C2=NCCN2)cc(-c2cc(-c3ccc(C4=NCCN4)cc3)no2)c1	50%
Cc1cc(Cl)ccc1NC(=O)CCc1ccc(S(=O)(=O)NCC(C)C)cc1	0.0223%
Nc1ncc(-c2cn[nH]c2)cc1-c1nc2cc(Cl)cnc2[nH]1	48.9%
COc1ccc(-c2cncc3ccc(C(=O)NCCCn4ccnc4)nc23)cc1	62.9%
CS(=O)(=O)N1CCC(Cn2nc(Cc3cccc4ccccc34)c3c(N)ncnc32)CC1	28.2%
NCCN(C(=O)c1ccc(Cl)cc1Cl)c1ccc(OCc2ccc(Cl)cc2)cc1	65.8%
CC(C)(C)c1ccc(N[C@@H]2CCCC[C@H]2NC(=O)c2ccco2)cc1	31.3%
CC1=Nc2ccc(Cl)cc2C(c2ccccc2)N1CCNC(=O)CN(C)C (stereo not given)	71.2%
Cc1[nH]c2cc(F)cc(F)c2c(=O)c1-c1ccc(Oc2ccc(OC(F)(F)F)cc2)cc1	78.3%
